Pf growth 96h: Primary qHTS for delayed death inhibitors of the malarial parasite plastid, 96 hour incubation; P. falciparum luciferase reporter growth, 96 h; Potency, µM (series often up to 28.7 µM), for the others: top-dose activity change, negative = inhibition, actives largely listed as inhibitors; 320,000 compounds, 6.9% hits; further: potency means the concentration at half of the fitted maximal effect
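Two-generation exposure (96 h) targets delayed-death phenotype. Reporter parasites carrying integrated firefly luciferase, in red cells at 2% hematocrit and 0.05% parasitemia final, kept at 37 C, 5% CO2; luminescence loss indicates inhibition.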
Pf growth 48h: Primary qHTS for delayed death inhibitors of the malarial parasite plastid, 48 hour incubation; AID 504832, 2011; Potency, µM (titrated, usually from 28.7 µM), without a hit: at the top dose activity change, negative = inhibition, actives largely listed as inhibitors; P. falciparum luciferase growth in erythrocytes, 48 h; 310,000 compounds, 5.9% hits; further: potency means the concentration at half of the fitted maximal effect
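In quantitative HTS format, infected erythrocytes bearing luciferase-reporter parasites were treated for a single generation at 37 C. Luminescence after adding detection reagent served as the growth measure.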
MARV entry inh: qHTS for inhibitors of binding or entry into cells for Marburg Virus; Marburg virus pseudotyped entry inhibition, cell reporter; Potency, µM (titrated, usually from 37.8 µM), for inactives: at the top dose activity change, negative = inhibition, usual class: inhibitors; 300,000 compounds, 1.8% hits; AID 540276, 2011; calls by dose curve; tested in HEK293 cells; further: potency means the concentration at half of the fitted maximal effect
HCV inhibitor: qHTS Assay for Inhibitors of Hepatitis C Virus (HCV); Huh7.5.1 HCVcc-Cre infection, luciferase reporter, 44 h; 340,000 compounds, 3.4% hits; Potency, µM (highest dose often 41.8 µM), for the others: at the top dose activity change, negative = inhibition, hits mostly inhibitors; further: potency means the concentration at half of the fitted maximal effect
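Compounds are dispensed onto cells plated 4 h earlier at 1,000 per well, with HCVcc-Cre virus (about 0.5 moi) added next. Following 44 h of culture, luminescent signal is measured for 15 sec after 15 min with substrate at room temperature.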
Lassa entry inh: qHTS for Inhibitors of binding or entry into cells for Lassa Virus | Lassa virus pseudotype entry inhibition, cell reporter | Potency, µM (titrated, usually from 37.9 µM), inactives show at the top dose activity change, negative = inhibition, usual class: inhibitors | 300,000 compounds, 1.2% hits | AID 540256, 2011; calls by dose curve; tested in HEK293 cells; further: potency means the concentration at half of the fitted maximal effect; nearly all actives have a fitted effect of over 50% in size
HCMV antiviral: qHTS Assay for inhibitors of the human cytomegalovirus (HCMV); HFF cells, HCMV-luciferase reporter, 72 h; stronger effect = lower value; 410,000 compounds, 4.5% hits; AID 1259415, 2018; activity change, negative = inhibition, % at 57.5 µM; in the data active means activity change below about -60%; inconclusive means no clear call, values can overlap the other calls; inactive means above about -39%
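Inhibition of viral replication was scored as loss of reporter luminescence in HFFs infected with HCMV-luciferase (MOI 1 PFU/cell) for 72 h; compounds tested at 2 doses, normalized to buffer and Salinomycin controls.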
* = called active by the depositor; i = inactive; ? = inconclusive; / = no result given; ! = not confirmed by another sample; [ ] = another dose, or the depositor's remark. Hits are enriched below; roughly 14% of the tested compounds scored in any of these assays. Unless noted, the call rests on the fitted dose curve; in most records, active means well fitted inhibition curve with a large enough effect; inconclusive means small, poorly fitted or top-dose-only effect, or another doubt; inactive means no such curve, though single readings can be large or run the other way. On the % scale 0 is the no-effect control and ±100 the full control effect.

SMILES	Pf growth 96h	Pf growth 48h	MARV entry inh	HCV inhibitor	Lassa entry inh	HCMV antiviral
CC(Cc1ccccc1)NC(=O)c1ccc(N)cc1 (configuration not stated)	12µM*	102%	2%	16%	1%	131
COc1ccc(CNC(=O)c2cc3cc(OC)ccc3oc2=O)cc1	0%	7%	?	?	?	-104*!
O=C(NNC(=S)NC(=O)c1ccccc1Cl)c1cccc([N+](=O)[O-])c1	2%	/	9%	?	-2%	-15
COc1cccc(OC)c1OCC(C)CNCC1CCCO1 (configuration not stated)	?	6%	-13%	1µM*	6%	62
CCc1ccc(S(=O)(=O)c2nnn3c2nc(NC(C)C)c2cc(Cl)ccc23)cc1	/	/	-19%[46.1 µM]	/	/	3
CN(C(=O)c1ccccc1)c1nc2ccccc2s1	-7%	-31%	8.9µM*	-17%	?	64
O=c1cc(C(F)(F)F)c2cc3c4c(c2o1)CCCN4CCC3	-28%	/	-16%	-8%	-14%	35
COc1ccc(Br)cc1CN(C)C(=O)c1ccccc1SCC(=O)N1CCCC1	/	/	?	-13%	?	/
CC1CCN(c2cc3c(cc2F)c(=O)c(S(=O)(=O)c2cccc(Cl)c2)cn3Cc2ccccc2)CC1	/	/	/	/	11%[46.1 µM]	51
Cc1ccc(S(=O)(=O)Oc2cccc([N+](=O)[O-])c2)cc1	/	/	?	-16%	0%[46.1 µM]	27
Cc1ccc(S(=O)(=O)NN=CC=CC=NNS(=O)(=O)c2ccc(C)cc2)cc1	/	/	/	/	/	14
Cc1ccccc1-c1nnnn1C1CCS(=O)(=O)C1 (configuration not stated)	-11%	12%	/	13%	/	-67*
COCC(C)NC(=O)c1cc(S(=O)(=O)N2CCCCC2)ccc1N1CCOCC1 (configuration not stated)	5%	-6%	-3%	20%	0%	19
CS(=O)(=O)c1ccc([C@H](O)[C@H](CO)NC(=O)C(Cl)Cl)cc1	?	-18%[12.8 µM]	/	/	/	/
Cc1c(N=Cc2cc(Br)cc(Br)c2O)cccc1C(=O)O	?	12µM*	?	-7%	-27%	37
COc1ccc2[nH]c(=O)c(CN(Cc3ccc(C)cc3)Cc3nnnn3CC3CCCO3)cc2c1 (configuration not stated)	8.3µM*	?	0%	6%	-6%	3
O=C(N/N=C/c1ccc(OC(F)F)cc1)c1ccc(Br)cc1	11%	24%	2%	22%	?	0
CCCNC(=O)OC[C@H]1O[C@H](CCON=Cc2ccc(C(=O)N3[C@H](C(=O)OC)CC[C@H](C)[C@@H]3c3ccc(C)cc3)cc2)C=C[C@H]1Oc1ccc(OC)cc1	/	/	-28%[14.2 µM]	/	-24%[14.3 µM]	/
COc1ccc(CC(=O)NCc2nc3cccnc3n2Cc2ccc(F)cc2)cc1OC	/	/	/	/	-1%[46.1 µM]	-31
CCOC(=O)N1CCC(Nc2c(Nc3cccc(CC)c3)c(=O)c2=O)CC1	?	10µM*	-24%	?	-12%	-9
CN(C(=O)COC(=O)Cc1ccc(Br)cc1)c1c(N)n(Cc2ccccc2)c(=O)[nH]c1=O	/	/	/	/	/	-24
Cc1ccc2cccc(NC(=O)c3ccc(-c4ccc(Cl)cc4Cl)o3)c2n1	/	/	2%[46.1 µM]	/	2%[46.1 µM]	5
Cc1cccc(C)c1OCC(=O)Nc1nonc1-c1ccc(Br)cc1	/	/	0%[46.1 µM]	/	?	-19
Cc1nc(-c2ccc(C)c(N3CCN(C(=O)Nc4ccc(Br)cc4)CC3)c2)no1	/	/	/	/	-20%[46.1 µM]	-29
O=C(C1=C[C@H](C2CC2)C[C@H](OCc2ccc(CO)cc2)O1)N1CCN(Cc2ccc3c(c2)OCO3)CC1	?	?	/	?	/	-33
SMILES	Pf growth 96h	Pf growth 48h	MARV entry inh	HCV inhibitor	Lassa entry inh	HCMV antiviral
Cc1nc(-c2ccc(Cl)cc2)oc1COC(C)(C)C(=O)O	?	3%	/	/	/	/
CCN(Cc1ccccc1)S(=O)(=O)c1cc(C(=O)Nc2cc(Cl)cc(Cl)c2)ccc1F	/	/	/	/	?	-97*
CCOc1ccccc1NC(=O)CC(c1ccc(F)cc1)N1Cc2ccccc2C1=O (configuration not stated)	/	/	/	/	-16%[46.1 µM]	-36
CCCCOc1ccccc1C1CC(=O)Nc2cc(C)c(C)cc21 (configuration not stated)	/	/	/	/	-17%[46.1 µM]	-27
Cc1ccc2nc(-c3ccc(NS(=O)(=O)c4ccc(F)cc4)cc3)sc2c1	140%	163%	?	?	?	-94*
CCOC(=O)c1c(C)[nH]c(C)c1C(=O)COC(=O)c1ccc(S(=O)(=O)N(CC)CC)cc1	?	?	-26%	25µM*	?	-25
CCOC(=O)c1c(/N=C/N(C)C)sc(/C=N/Nc2ccccc2)c1-c1ccc(Cl)cc1	3.3µM*	13µM*	?	?	-3%	?
CCN(Cc1ccccc1)S(=O)(=O)c1ccc(C(=O)N(CCCN(C)C)c2nc3cc(OC)ccc3s2)cc1	22%	9%	?	25µM*	?	-15
Cc1ccc(C(C(=O)NC2CCCCC2)N(C(=O)Cc2c[nH]c3ccccc23)c2ccccc2)o1 (configuration not stated)	?	9.3µM*	?	-10%	?	7
Cc1ccc(C2=NN(CC(=O)NCCN(CC(C)C)CC(C)C)C(=O)CC2)cc1	2%	-46%	?	0%	?	?
COc1cccc(CNC(=O)C(=O)NCC(c2ccco2)S(=O)(=O)c2cccs2)c1 (configuration not stated)	/	/	/	/	-24%[46.1 µM]	2
COC(=O)c1ccc(CNC(=O)C2CCC(=O)N(CCc3ccccn3)C2)cc1 (configuration not stated)	/	/	/	/	/	5
Cc1nnc(SCC(=O)N2c3ccccc3C(C)(c3ccccc3)CC2(C)C)s1 (configuration not stated)	12µM*	10µM*	?	?	?	-62*
CCN1CCN(c2ccc(S(=O)(=O)N3CCOCC3)cc2NC(=O)/C=C/c2ccc(OC)cc2OC)CC1	?	10µM*	?	8%	-23%[46.1 µM]	-30
O=C(NNC(=O)C1CC(=O)N(Cc2ccccc2)C1)c1ccc(Br)cc1 (configuration not stated)	2.3µM*	26%	/	-1%	/	-33
Cn1c(=O)n(-c2ccc(Cl)cc2)c(=O)c2c3c(sc21)COC(C)(C)C3	?	?	18%	4%	-2%	-28
Cc1ccc(OC(C)C(=O)Nc2ccc3c(c2)n(C)c(=O)n3C)c(C)c1 (configuration not stated)	?	-17%	/	?	/	-6
O=C(COc1ccc([N+](=O)[O-])cc1)Nc1ccc(N2CCN(C(=O)c3ccco3)CC2)cc1	5.2µM*	14%	6%[46.1 µM]	11µM*	4%[46.1 µM]	?
CC(C)CC(=O)Nc1ccc(Oc2ccc3c(c2)C(=O)NC3=O)cc1	13µM*	15%	/	12%	/	7
O=C(CSc1ncccn1)N/N=C/c1cccc(OC2CSC2)c1	12µM*	5%	/	5%	/	-32

Bioassay records from PubChem BioAssay.
